Many of the other results were omitted from the sample, so hits are more common in it than they were.
Pf Dd2 inh – Plasmodium falciparum Dd2 growth inhibition. P. falciparum Dd2 growth, SYBR Green, 72 h. Potency, µM (doses to about 28.9 µM), for the others: at the top dose activity, negative = inhibition, usual class: inhibitors. 120,000 tested, 4.3% active. AID 1347417; active means well fitted inhibition curve with a large enough effect;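 further: plate controls were DMSO vehicle for no effect and reference drug for full effect; nearly all actives have a fitted effect of over 65% in size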
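Infected erythrocytes (Dd2, 0.3% parasitemia, 2.5% hematocrit final) are added to compound in RPMI-1640/Albumax II medium, grown 72 h at 37C in low oxygen, then lysed with saponin/Triton-X containing SYBR Green and read by fluorescence.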
* hit, by the source's call; i = inactive; [ ] = dose if it differs, or a comment. Potency means the concentration at half of the fitted maximal effect.

SMILES	Pf Dd2 inh
CC(C)(C)c1nc(C(=O)NCCc2ccc(Cl)cc2)n2ccncc12	2.2µM*
Cc1occc1C(=O)N1CCC2(CCCN(Cc3cccnc3)C2=O)C1 (configuration not stated)	9%
COc1ccc2nc(C[C@@H]3C[C@@H](C(C)C)[C@H](CNC(=O)CCCC(=O)O)C=C3C)[nH]c2c1	-12%
Cc1cc(C(=O)N2CC(F)(F)C[C@H]2c2nc(C3CC3)no2)c(C)o1	3.2µM*
CCNC(=O)[C@@H]1C[C@H](NC(=O)Cc2ccccc2F)CN1C1CCOCC1	2%
CCc1n[nH]c(CC2CCN(C(=O)c3ccccc3)CC2)n1	-6%
COc1ccc(Nc2cc3c(cn2)CN(Cc2ccncc2)CCN3)cn1	-6%[44.1 µM]
CN1CCC(N[C@H]2CC(C)(C)[C@@H]3C[C@@](C)(O)CC[C@]23CCC(=O)N2CCOCC2)CC1	11%
Cc1nc(C(C)C)sc1C(=O)N1CCC(=O)N(CC2CC2)C(C(C)C)C1 (configuration not stated)	-15%
NC(=O)C1(C(=O)N2CCc3ncnc(N4CC=CC4)c3CC2)CC1	0%
CN(CC1CCOCC1)C(=O)NC1CCCC1	-2%
COc1ccccc1N=c1scc(-c2ccc(S(=O)(=O)N3CCCC3)cc2)n1C	10µM*
O=C(Nc1sc2c(c1C(=O)Nc1ccc(Cl)cc1)CCCC2)c1cccs1	5%
COCCCNC(=O)c1ccc(N2CC3CC(C2)[C@H]2CCCC(=O)N2C3)nc1 (some centres not stated)	-23%
COCCN1C(=O)c2ccccc2C(C(=O)Nc2ccc3c(c2)OCCO3)C12CCCC2 (configuration not stated)	-23%
COCc1cc(=O)n(CC(=O)N2CCN(c3ccc(F)cc3)CC2)c(N2CCOCC2)n1	-4%
CCOC(=O)c1c(NC(=O)COc2ccc(OC)cc2)sc(C(=O)N(CC)CC)c1C	11µM*
COc1ccc(OC)c(NC(=O)C2CCCN(S(=O)(=O)c3c(C)nn(C)c3C)C2)c1 (configuration not stated)	i
Cc1noc(C)c1S(=O)(=O)N1CC(n2cc(C(=O)NCc3ccncc3)nn2)C1	9%
Cn1nc(C2CCN(C(=O)C3CCC3)CC2)c2c1CCOC2	i[5.79 µM]
O=C(c1ccsc1)N1CCC2(CC1)NC(=O)N(Cc1ccc(Cl)cc1)C2=O	11%
Cc1cc(N2CCCCC2)nc2ccc(NC(=O)CCC(=O)N3CCN(c4ccccc4)CC3)cc12	-26%
CS(=O)(=O)N1CCCCCNC(=O)CC1c1ccccc1 (configuration not stated)	0%
Cc1ccc(-c2c(C(=O)N(C)Cc3ccccc3)oc(=O)c3ccccc23)cc1	-12%
COc1cccc(CN2CCCCCCN(C)C(=O)[C@@H]3CCC[C@@H]32)n1	2.5µM*
SMILES	Pf Dd2 inh
Cc1ccc(C(=O)N2CCN(C3CCN(CCC(C)C)C3=O)CC2)cc1 (configuration not stated)	-24%
CN(C)c1cccc(C(=O)N2CCC3(CC2)NC(=O)N(c2cccc(Cl)c2)N3)c1	-11%
C=CCCC(=O)N1CCOc2c(O)cc(-c3nc4ccccc4s3)cc2C1	11µM*
O=C(NC[C@H]1COCc2nc3cc(F)ccc3n21)c1ccc(Cl)cc1	-8%[44.1 µM]
COC(=O)[C@@H]1Cc2c([nH]c3ccccc23)[C@H]2C[C@@H](NC3CC3)C[C@@H](c3ccc(F)cc3)N21	4.5µM*
CN(Cc1ccccc1)C(=O)C[C@@H]1CCNC[C@@H]1Cc1cc(-c2ccccc2)on1	5µM*
Cc1cc(C)n(Cc2c(C(=O)NCC34CCC=C3N(C)C(=O)CC4)noc2C)n1 (configuration not stated)	-13%
CC(C)(C)CCN1CCCC(COc2ccccc2C(=O)N2CCCC2)C1 (configuration not stated)	i
CN(CC1CCOCC1)C(=O)c1cc(F)ccc1Cl	12%
COc1ccc(C(=O)N2C[C@@H](Oc3ccccc3)C[C@H]2C(=O)N2CCOCC2)c(OC)c1	0%
Cc1ccc2c(C(=O)NCc3ccc(Cl)nc3)cnn2c1	-2%[44.1 µM]
O=C(NCC(c1cccnc1)N1CCOCC1)C(=O)Nc1cccc(Cl)c1 (configuration not stated)	-15%
CCOc1ccc(C(=O)NCc2nc3cccnc3n2Cc2ccc(F)cc2)cc1OCC	i
Cn1ccc(NC(=O)c2ccc3c(c2)NC(C)(COc2ccccc2)CO3)n1 (configuration not stated)	i
Fc1ccc2nc([C@H]3CCN(Cc4cccs4)C3)[nH]c2c1	11µM*
Cc1ccc2c(C)c(C(=O)NCC(c3ccc(Cl)cc3)N3CCOCC3)oc2c1 (configuration not stated)	-20%
CN(C(=O)c1ccc2oc(CCc3ccccc3)nc2c1)C1CCOC1 (configuration not stated)	-4%
Cc1ccc(C(=O)Nc2ccc3c(N4CCOCC4)ncnc3c2)cc1C	11µM*
O=C(Nc1ccc(F)cc1)N1CC2CC(C1)[C@H]1CCCC(=O)N1C2 (some centres not stated)	11%
Cc1[nH]c2ccccc2c1C1(O)C(=O)N(Cc2ccc(Cl)cc2)c2ccccc21 (configuration not stated)	i[5.79 µM]
O=C(C1CC1)N1CCN(C2CCN(Cc3cccnc3)C2=O)CC1 (configuration not stated)	8%
Cn1c(SCC(=O)Nc2nc3ccccc3s2)ncc(C(=O)Nc2ccc(F)cc2)c1=O	24%
O=C(Nc1cccc(C(F)(F)F)c1)c1cc2nc(-c3ccco3)cc(C(F)(F)Cl)n2n1	15%
O=C(c1cccc(Cl)c1)N1CCC(c2nn(-c3ccccc3)c(=O)[nH]2)CC1	i
Cn1nccc1C(=O)N1CCC2(CC1)CC(N(Cc1ccc(F)cc1)C1CC1)CCO2 (configuration not stated)	-22%
SMILES	Pf Dd2 inh
CN1CC(=O)N(c2ccccc2)Cc2c(NC3CCC3)ncnc21	-3%[44.1 µM]
Cc1ccc(-c2cc3c(ccn3C(C)C)c(C(=O)NCc3c(C)cc(C)[nH]c3=O)n2)cn1	7.1µM*
O=C(c1ccc2c(c1)OCO2)N1C[C@@H]2C[C@H](C1)c1ccc(-c3cccc(C(F)(F)F)c3)c(=O)n1C2	-16%
CCCCN(CC)CCCNC(=O)Cn1ncc2c3ccccc3n(C)c2c1=O	i
C[C@H](C(=O)NCCN1CCOCC1)C1CC[C@@]2(C)Cc3sc(NC(=O)CC(C)(C)C)nc3[C@@H](C)[C@@H]2[C@H]1O (some centres not stated)	-9%
CCn1cc(S(=O)(=O)N2C[C@@H](C(=O)NC)[C@H](c3n[nH]c(C)n3)C2)cn1	-8%
COc1ccc2[nH]c3c(c2c1)CCNC31CCN(C(=O)c2c(C)noc2C)CC1	i
O=C1CC(c2ccccc2)N(C(=O)C2CC2)CCCN(C(=O)c2ccco2)CCN1 (configuration not stated)	14%
CC1CCN(C(=O)[C@@H](C)C2CC[C@@]3(C)CC[C@H](NC(=O)c4cnccn4)[C@@H](C)[C@@H]3[C@H]2O)CC1 (some centres not stated)	-25%
CCN1C(=O)Cc2cc(C(=O)NCc3ccc4c(c3)OCO4)ccc21	i
N#Cc1ccc(CN2CCC3(CC2)COc2ccccc2C(=O)N3)cc1	2.5µM*
COCCOc1ccnc(-c2noc([C@@H]3CCCN3C3CCC3)n2)c1	i
CCOc1ccccc1NS(=O)(=O)c1c(-c2ccc(C)cc2)csc1C(=O)OC	10µM*
Cc1ccc(-n2c(SCC(N)=O)nc3c([nH]c4ccccc43)c2=O)cc1	i
COc1ccc(-c2nn(-c3ccccc3)cc2CN2CCN3CCCC3C2)c(F)c1 (configuration not stated)	7.1µM*
COCc1nc2nc(-c3ccccc3)c(-c3cccnc3)cc2n1C	-6%[44.1 µM]
COc1cccc(Nc2cc3[nH]ccc3c(C(=O)NCc3c(C)cc(C)[nH]c3=O)n2)c1	11µM*
O=C(NCC1CC1)c1cnc2n1CCN(CCc1ccccc1)CC2	8%[44.1 µM]
COc1cc(CN2CCN(c3ncnc4[nH]ccc34)CC2CCO)cc(OC)c1 (configuration not stated)	-8%
CNC(=O)C1(NC(=O)c2ccc(CCC(C)(C)O)cc2)CCCCC1	-7%
Cc1oc2c(c1C(=O)NCc1cccnc1)CN(Cc1ccc(F)cc1)CC2	i
